FAS TE block = inhibitors of human fatty acid synthase thioesterase domain; hit rate 0.67% among 360,000; recombinant FAS-TE, OMFH fluorogenic substrate, fluorescence endpoint; AID 602261; P49327; inhibition, % at 15 µM;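 active means compounds whose normalised, plate-corrected inhibition of enzyme fluorescence in the single-dose primary screen is 50% or more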;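 further: 0% = DMSO with enzyme and 100% = substrate without enzyme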
p-CIP stab down = p/CIP protein destabilization; Q05BA5; F442A p/CIP-EGFP cells, EGFP fluorescence, 16 h; decrease of EGFP signal, % at 10 µM; hit rate 0.01% among 290,000; AID 1984;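 active means EGFP signal decrease of at least 30% at 10 µM or well 3 SD below plate mean, unless failing retest; inactive means the rest, including hits failing retest or dose response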
NR3A LBD binder = modulators (binders) of human NR3A ligand-binding domain; NR3A LBD differential scanning fluorimetry, Tm shift; 0% = protein alone, 100% = glycine-bound protein; Tm shift relative to glycine control, % at 25 µM; hit rate 2.5% among 340,000;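 active means melting temperature shift of at least 10% of the positive control shift, at one fixed dose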
MIN6 prolif = MIN6 beta-cell proliferation induction. MIN6 cells proliferation, ATPlite luminescence, 48 h; cells starved in 0.2% serum; 100% = growth in 10% serum. proliferation, % at 10 µM. hit rate 0.29% among 330,000. AID 2380;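 active means compounds whose signal lies at least 3.5 SD above the mean of all wells on their plate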;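 further: 0% = DMSO-treated cells in low-serum medium and 100% = 10% serum control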
MPTP inh = permeability transition pore inhibition | isolated mouse mitochondria, Ca2+ swelling absorbance, 30 min | inhibition, % at 10 µM | hit rate 1.4% among 360,000 | AID 602449;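 active means inhibition of 50% or more, scaled per plate between neutral and stimulator controls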;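 further: 0% = DMSO wells given calcium and 100% = 1 mM EGTA wells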
* = called active by the depositor. Only some compounds are listed: those with a hit (about 4.1% of all), similar ones and a draw of the others.

Screening COc1cc(NC(=O)c2cc(C3CC3)on2)c(OC)cc1Cl returned FAS TE block 10, p-CIP stab down -23, NR3A LBD binder 14*, MIN6 prolif 4 and MPTP inh 7.
CCNS(=O)(=O)c1ccc(NC(=O)Nc2cc(C)ccc2OC)cc1 was read as FAS TE block 4, p-CIP stab down 2, NR3A LBD binder 20*, MIN6 prolif 1 and MPTP inh 2.
`COc1ccc(C2CC(c3cccc(Cl)c3)=NN2c2ccc(S(N)(=O)=O)cc2)cc1` (stereo unspecified) gave FAS TE block 19, NR3A LBD binder 28* and MPTP inh 0.
Screening Cc1nc(Nc2ccccc2)sc1C(=O)Nc1ccccc1 returned FAS TE block 12, p-CIP stab down -7, NR3A LBD binder 38*, MIN6 prolif -1 and MPTP inh 4.
For CCCN=C1N(C)C[C@@H]2[C@@H]3C(=O)N(Cc4ccccc4)C(=O)[C@@H]3[C@](Cc3ccccc3)(C(=O)OC)N12 the results were FAS TE block -11, NR3A LBD binder 0 and MPTP inh 3.
Screening Cc1ccc(NC(=O)COc2ccc(/C=N/NC(=O)CSCc3ccccc3)cc2)cc1 returned FAS TE block -4, p-CIP stab down -13, NR3A LBD binder 18*, MIN6 prolif -5 and MPTP inh -1.
CCOC(=O)c1cnn(CCOC(=O)c2ccccc2)c1NC(=O)c1ccccc1 was read as FAS TE block -1, p-CIP stab down -5, NR3A LBD binder -10, MIN6 prolif 0 and MPTP inh 0.
For COc1ccc(OC)c(-c2csc(NC(=O)Cc3cc(OC)c(OC)c(OC)c3)n2)c1 the results were FAS TE block 12, p-CIP stab down -23, NR3A LBD binder -3, MIN6 prolif 3 and MPTP inh 4.
`O=C(Nc1ccc(-c2csc(Nc3ccccc3)n2)cc1)c1ccccc1` gave FAS TE block 0, p-CIP stab down 0, NR3A LBD binder 17*, MIN6 prolif -7 and MPTP inh 1.
Screening Cc1cccc(-c2cnc(C(O)Cc3ccccc3)[nH]2)c1 (stereo unspecified) returned FAS TE block -2 and MPTP inh 1.
For Cc1cccc([C@@H]2[C@@H]3C(=O)N(Cc4ccccc4)C(=O)[C@@H]3[C@]3(Cc4ccccc4)C(=O)N(c4cccc(Cl)c4)C(=O)N23)c1 the results were FAS TE block 82*, NR3A LBD binder 4, MIN6 prolif -3 and MPTP inh -1.
COc1ccc(Cl)cc1C(=O)Nc1ccc2c(c1)OCCO2 was read as FAS TE block 10, p-CIP stab down 4, NR3A LBD binder -1, MIN6 prolif -2 and MPTP inh 12.
`Cc1nn(-c2ccccc2)c(/N=C/c2ccccc2O)c1-c1ccccc1` gave FAS TE block 15, p-CIP stab down -3, NR3A LBD binder 14*, MIN6 prolif -3 and MPTP inh 6.
For C(=C\c1nccc2c1[nH]c1ccccc12)/c1ccccc1 the results were FAS TE block 18, p-CIP stab down -1, NR3A LBD binder 16*, MIN6 prolif -7 and MPTP inh 7.
Screening CC1CCCC(NC(=O)CN(C)S(=O)(=O)c2cccc3cccnc23)C1C (stereo unspecified) returned FAS TE block 3, p-CIP stab down -13, NR3A LBD binder -2, MIN6 prolif -3 and MPTP inh 0.
Screening O=[N+]([O-])c1cc(C(F)(F)F)ccc1NCCc1c[nH]c2ccc(O)cc12 returned FAS TE block 28, p-CIP stab down 0, NR3A LBD binder 29*, MIN6 prolif -4 and MPTP inh 3.
For C/C(=N\NC(=O)c1cc2ccccc2cc1O)c1cccs1 the results were FAS TE block -2, p-CIP stab down -7, NR3A LBD binder 14*, MIN6 prolif -4 and MPTP inh 1.
`Cc1noc(C)c1-c1ccc(C(=O)N2CCN(C)CC2)c2occc12` gave FAS TE block -7 and MPTP inh 0.
`COc1ccc(/C=N/NC(=O)c2nc(Cl)c(Cl)c(N)c2Cl)cc1COc1ccccc1F` gave FAS TE block 6, p-CIP stab down -11, NR3A LBD binder 1, MIN6 prolif 0 and MPTP inh 1.
For CCOc1cccc(C=NNc2ccc(S(=O)(=O)Nc3ccccc3C(=O)O)cc2[N+](=O)[O-])c1O the results were FAS TE block 6, NR3A LBD binder 17*, MIN6 prolif 1 and MPTP inh 0.
For CC(=O)Nc1ccc(C(=O)Nc2ccc(S(=O)(=O)N3CCCCC3)cc2)cc1 the results were FAS TE block -3, p-CIP stab down -2, NR3A LBD binder 23*, MIN6 prolif -3 and MPTP inh 4.
CCC(c1nnnn1CCOC)N1CCN(Cc2ccccc2OC)CC1 (stereo unspecified) was read as FAS TE block -6, p-CIP stab down -8, NR3A LBD binder 15*, MIN6 prolif 0 and MPTP inh -4.
For CCOC(=O)[C@@H]1[C@H]2COc3ccc(Br)cc3[C@@H]2N2C(=O)N(c3ccc(Br)cc3)C(=O)[C@]12C the results were FAS TE block 72*, p-CIP stab down -4, NR3A LBD binder 1, MIN6 prolif -4 and MPTP inh 1.
Screening COc1cc(C(=O)Nc2ccc(-c3nnc(-c4ccco4)o3)cc2)cc(OC)c1OC returned FAS TE block 10, p-CIP stab down -15, NR3A LBD binder 30*, MIN6 prolif -4 and MPTP inh 2.
Screening COc1cc(/C=N/NC(=O)c2cccnc2)ccc1OCC(=O)Nc1ccc(C)cc1 returned FAS TE block -6, p-CIP stab down -12, NR3A LBD binder -23, MIN6 prolif -3 and MPTP inh 1.
`CN(CC(=O)OCC(=O)Nc1ccccc1)S(=O)(=O)c1ccc(Cl)cc1` gave FAS TE block 4, p-CIP stab down -11, NR3A LBD binder 18*, MIN6 prolif 4 and MPTP inh 2.
O=C1C(CCS(=O)c2ccccc2)C(=O)N(c2ccccc2)N1c1ccccc1 (stereo unspecified) was read as FAS TE block -4, p-CIP stab down 10, NR3A LBD binder 17*, MIN6 prolif 0 and MPTP inh -4.
Screening COc1ccc(C(=O)N2CCCC(Nc3ccc(C)c(C)c3)C2)c(OC)n1 (stereo unspecified) returned FAS TE block -1, p-CIP stab down 4, NR3A LBD binder 32*, MIN6 prolif -4 and MPTP inh 0.
CC(C)CNc1ncnc2c1ncn2[C@H]1CN(Cc2ccc(C(=O)O)cc2)C[C@@H](CO)O1 was read as FAS TE block -2 and MPTP inh -2.
`CCNC(=S)N/N=C1\C(=O)c2cccc3cccc1c23` gave FAS TE block -6, p-CIP stab down 6, NR3A LBD binder 1, MIN6 prolif -3 and MPTP inh -3.
Cc1ccc(S(=O)(=O)N2CCC3(CC2)OCCN3S(=O)(=O)c2cccs2)cc1 was read as FAS TE block 18, NR3A LBD binder 4, MIN6 prolif 0 and MPTP inh -1.
`Cc1ccc(NCSc2ccc(Cl)cc2)cc1` gave FAS TE block 3, NR3A LBD binder -14 and MPTP inh 1.
